A short description of assay [1]: binders of probe aFSTL3 on microarray, primary screen, stem cell growth factor project, biochemical, small-molecule microarray, fluorescence 635/667 (AID 1064).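 Further: measures binding of the biotinylated anti-FSTL3 antibody to printed compounds.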 Conditions: higher = more signal.
The nature of assay [2]: binders from COS7 lysate, DM2A8 probe, primary screen, torsin A project, cell lysate, small-molecule microarray, fluorescence 635/667 (AID 1065). Conditions: higher = more signal, COS7 lysate expressing mutant human TOR1A.
The nature of assay [3]: binders of probe aFGF2 on microarray, primary screen, stem cell growth factor project, biochemical, small-molecule microarray, fluorescence 635/667 (AID 1067).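 Further: measures binding of biotinylated aFGF2 protein to printed compounds on slides; z-score merges feature fluorescence and signal-to-noise across triplicate slides.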 Conditions: higher = more signal.
A short description of assay [4]: binders of probe aFGF10 on microarray, primary screen, stem cell growth factor project, biochemical, small-molecule microarray, fluorescence 635/667 (AID 1071).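 Further: score merges 667 nm spot intensity and signal to noise from triplicate slides.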 Conditions: higher = more signal.
The target of assay [5] is Neurogenic locus notch homolog protein 2 (Homo sapiens) (UniProt Q04721). Nature of the assay: Notch2 binders on small-molecule microarrays, primary screen, biochemical, small-molecule microarray, 635 nm fluorescence, stem cell growth factors (AID 1073). Conditions: Notch2 binding, higher = more signal.
Sequence of Neurogenic locus notch homolog protein 2 (Homo sapiens) (Q04721 whole entry, looked up, canonical isoform): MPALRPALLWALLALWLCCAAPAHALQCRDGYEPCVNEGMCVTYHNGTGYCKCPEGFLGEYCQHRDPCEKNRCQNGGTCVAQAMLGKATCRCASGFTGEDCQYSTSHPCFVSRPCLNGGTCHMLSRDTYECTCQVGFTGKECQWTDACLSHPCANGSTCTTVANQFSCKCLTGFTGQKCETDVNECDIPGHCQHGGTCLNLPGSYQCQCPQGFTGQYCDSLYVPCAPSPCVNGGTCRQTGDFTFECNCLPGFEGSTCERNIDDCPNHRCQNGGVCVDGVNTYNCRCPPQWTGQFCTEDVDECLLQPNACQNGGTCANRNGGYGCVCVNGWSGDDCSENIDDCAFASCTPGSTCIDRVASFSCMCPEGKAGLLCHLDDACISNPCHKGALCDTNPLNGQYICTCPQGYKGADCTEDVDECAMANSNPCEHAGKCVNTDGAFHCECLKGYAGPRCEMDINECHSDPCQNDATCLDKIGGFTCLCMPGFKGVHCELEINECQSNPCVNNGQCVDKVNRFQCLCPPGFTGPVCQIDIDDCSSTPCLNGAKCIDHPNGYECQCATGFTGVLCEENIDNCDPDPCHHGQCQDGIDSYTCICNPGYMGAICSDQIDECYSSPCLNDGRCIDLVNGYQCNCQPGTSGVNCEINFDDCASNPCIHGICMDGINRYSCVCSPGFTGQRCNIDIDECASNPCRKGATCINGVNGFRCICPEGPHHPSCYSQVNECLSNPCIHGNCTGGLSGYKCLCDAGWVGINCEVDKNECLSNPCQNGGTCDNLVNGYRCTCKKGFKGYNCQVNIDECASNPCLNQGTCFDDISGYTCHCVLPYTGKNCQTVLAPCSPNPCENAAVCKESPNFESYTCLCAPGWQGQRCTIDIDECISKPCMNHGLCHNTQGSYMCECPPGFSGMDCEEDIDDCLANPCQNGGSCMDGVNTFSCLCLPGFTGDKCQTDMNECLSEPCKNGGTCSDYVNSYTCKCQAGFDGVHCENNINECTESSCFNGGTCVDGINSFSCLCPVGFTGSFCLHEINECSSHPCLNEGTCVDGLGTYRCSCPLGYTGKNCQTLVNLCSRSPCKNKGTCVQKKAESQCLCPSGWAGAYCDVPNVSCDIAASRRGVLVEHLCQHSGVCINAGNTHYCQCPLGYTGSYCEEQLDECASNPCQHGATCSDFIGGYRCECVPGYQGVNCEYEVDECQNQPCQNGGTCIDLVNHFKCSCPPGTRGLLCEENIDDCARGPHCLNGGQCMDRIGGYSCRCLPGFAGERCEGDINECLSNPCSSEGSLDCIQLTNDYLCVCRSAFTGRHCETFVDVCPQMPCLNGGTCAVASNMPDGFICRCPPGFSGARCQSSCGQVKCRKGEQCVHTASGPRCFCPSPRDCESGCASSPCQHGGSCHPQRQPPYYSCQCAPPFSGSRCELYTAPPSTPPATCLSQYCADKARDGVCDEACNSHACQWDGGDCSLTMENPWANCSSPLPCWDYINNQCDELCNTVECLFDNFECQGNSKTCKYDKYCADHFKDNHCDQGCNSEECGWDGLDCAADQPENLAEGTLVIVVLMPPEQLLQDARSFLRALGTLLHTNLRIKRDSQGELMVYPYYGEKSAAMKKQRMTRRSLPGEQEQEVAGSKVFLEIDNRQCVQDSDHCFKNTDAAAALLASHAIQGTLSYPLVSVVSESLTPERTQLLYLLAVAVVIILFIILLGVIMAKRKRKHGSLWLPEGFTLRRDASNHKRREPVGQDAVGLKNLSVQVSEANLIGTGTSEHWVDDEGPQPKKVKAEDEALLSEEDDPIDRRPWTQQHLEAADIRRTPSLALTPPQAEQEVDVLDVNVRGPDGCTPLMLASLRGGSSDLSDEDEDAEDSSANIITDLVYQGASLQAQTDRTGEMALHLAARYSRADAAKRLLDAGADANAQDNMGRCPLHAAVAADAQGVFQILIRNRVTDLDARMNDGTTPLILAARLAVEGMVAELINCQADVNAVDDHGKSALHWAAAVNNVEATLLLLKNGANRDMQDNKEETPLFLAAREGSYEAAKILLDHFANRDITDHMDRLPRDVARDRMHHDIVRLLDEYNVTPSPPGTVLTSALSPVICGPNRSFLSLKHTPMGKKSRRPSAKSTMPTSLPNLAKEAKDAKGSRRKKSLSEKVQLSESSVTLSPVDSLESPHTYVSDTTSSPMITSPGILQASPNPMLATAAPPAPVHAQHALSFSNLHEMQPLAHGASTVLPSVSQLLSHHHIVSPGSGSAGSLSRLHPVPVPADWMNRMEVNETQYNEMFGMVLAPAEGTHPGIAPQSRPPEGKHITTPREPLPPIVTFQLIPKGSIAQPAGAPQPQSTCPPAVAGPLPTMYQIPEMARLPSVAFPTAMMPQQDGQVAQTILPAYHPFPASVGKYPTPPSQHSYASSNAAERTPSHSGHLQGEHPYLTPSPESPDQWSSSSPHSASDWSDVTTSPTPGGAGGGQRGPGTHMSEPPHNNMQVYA
Assay [6] addresses Pro-neuregulin-1, membrane-bound isoform (Homo sapiens) (UniProt Q02297). Nature of the assay: NRG1 binders on small-molecule microarrays, primary screen, psychiatric disease protein project, biochemical, small-molecule microarray, fluorescence 635/667 (AID 1075).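 Further: score combines 667 nm spot fluorescence with signal to noise.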 The settings on record: NRG1 binding, 635 nm fluorescence, higher = more signal.
Assay [7] concerns Neuregulin-1 EGF-like domain. The experiment in a line: binders of neuregulin-1 EGF-like domain, primary screen, biochemical, small-molecule microarray, 635 nm fluorescence (AID 1081).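 Further: binding of the protein to compounds printed on small-molecule microarray slides.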 Conditions: small-molecule microarray binding, higher = more signal.
A short description of assay [8]: FRG1 promoter luciferase signal modulators, primary screen, FRG1 inhibition for FSHD, cell-based, C2C12 myotubes, firefly/Renilla luciferase, luminescence (AID 1084). Conditions: higher = more signal, called active from +8 up or from −8 down.
A short description of assay [9]: binders of probe aFST on microarray, primary screen, stem cell growth factor project, biochemical, small-molecule microarray, fluorescence 635/667 (AID 1086).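 Further: score merges 667 nm fluorescence with signal-to-noise of each printed compound spot.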 The settings on record: higher = more signal.
Assay [10] can be described thus: binders of probe aHhip on microarray, primary screen, stem cell growth factor project, biochemical, small-molecule microarray, fluorescence 635/667 (AID 1087).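 Further: score merges spot fluorescence at 667nm with spot signal to noise ratio.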 Conditions: higher = more signal.

Activity calls are given as the source filed them.

Sequence of Pro-neuregulin-1, membrane-bound isoform (Homo sapiens) (Q02297 whole entry, looked up, the tested form may be a part, canonical isoform): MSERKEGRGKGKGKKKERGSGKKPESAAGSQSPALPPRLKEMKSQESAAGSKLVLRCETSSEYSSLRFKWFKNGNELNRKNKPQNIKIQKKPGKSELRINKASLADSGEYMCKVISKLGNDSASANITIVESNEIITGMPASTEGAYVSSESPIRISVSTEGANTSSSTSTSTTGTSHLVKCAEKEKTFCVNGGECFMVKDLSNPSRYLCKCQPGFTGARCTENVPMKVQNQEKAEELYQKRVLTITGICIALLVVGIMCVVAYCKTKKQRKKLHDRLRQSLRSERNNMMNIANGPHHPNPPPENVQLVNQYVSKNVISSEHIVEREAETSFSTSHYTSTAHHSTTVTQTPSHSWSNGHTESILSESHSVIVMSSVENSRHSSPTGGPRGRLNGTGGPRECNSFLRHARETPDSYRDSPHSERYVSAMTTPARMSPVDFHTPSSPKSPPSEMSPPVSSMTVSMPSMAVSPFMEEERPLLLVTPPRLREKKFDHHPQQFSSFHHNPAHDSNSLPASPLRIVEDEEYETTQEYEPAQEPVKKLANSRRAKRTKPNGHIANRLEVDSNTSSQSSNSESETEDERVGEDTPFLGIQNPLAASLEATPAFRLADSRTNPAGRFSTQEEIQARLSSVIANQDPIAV

As for `O=C1NC(=O)C2C1C=CC(C(O)c1ccc(Br)cc1)N2Nc1ccccn1` (stereo not given), the composite z-score in [1] was found to be 0.253; in [2] it was 0.156; in assay [3], 0.0969; in [4], 1.05; in assay [5] it was 1.39; in assay [6], 1.8. Moreover, the composite z-score in [7] was 0.95; in assay [9], 0.331; in [10], -0.0296. Also, in assay [8], the z-score is -0.383 (inactive).

Turning to `CN1C(=O)C2C=CC(C(O)Cc3ccccc3)N(N(c3ccccc3)c3ccccc3)C2C1=O` (stereo not given), the composite z-score came out at 0.135 in assay [1]; 0.147 in [2]; 0.0295 in assay [3]; 0.837 in assay [4]; 0.602 in [5]; 0.503 in assay [6]. Also, the results for the composite z-score in assay [7], in assay [9] and in assay [10] were 1.11, 0.654 and 0.107, respectively. Besides, in assay [8], the z-score was 0.357 (inactive).

Turning to `CN(C)CCCN1C(=O)[C@@]2(c3ccc([N+](=O)[O-])cc3)CC(=O)N(CC34CC5CC(CC(C5)C3)C4)[C@@H]2c2ccc(CO)cc21`, the composite z-score in assay [1] was -0.106; in assay [2], -0.429; in assay [3], -0.0276; in assay [4], 0.0318; in assay [5], -0.346; in assay [6], 0.742. In addition, the composite z-score in [7] stood at 0.72; in [9], 0.0267; in assay [10], 0.0024. The z-score in assay [8] was 0.0832 (inactive).

As for `COc1ccc([Si](C)(C)[C@H]2[C@H](CC(=O)N3Cc4ccccc4C[C@H]3CO)O[C@@]3(C(=O)N(Cc4cccc(N5CCCCC5=O)c4)c4ccccc43)[C@@H]2C)cc1`, the composite z-score in assay [1] amounted to 0.0111; in [2] it was 0.576; in assay [3], 0.085; in assay [4], 0.36; in [5] it was 0.246; in [6], 0.175. The composite z-score in assay [7] was determined as 1.2; in assay [9] it was 0.342; in assay [10] it was 0.0274. For the same compound, in assay [8], the z-score was -2.09 (inactive).

`COC(=O)[C@]1(CCS(=O)(=O)c2ccccc2)N=C(c2ccc(OCCCO)cc2)O[C@@H]1c1ccccc1CN=[N+]=[N-]`: the composite z-score in assay [1] is 0.0312; in assay [2], 0.419; in [3] it was 0.0794; in assay [4], 0.169; in assay [5] it was 1.12; in [6] it was 0.959. For the same compound, the composite z-score in assay [7] was 1.35; in assay [9], 0.284; in [10], -0.346. The z-score in assay [8] was -1.96 (inactive).

Turning to `COCCCNC(=O)[C@@H]1c2ccccc2C(=O)N(Cc2ccccc2C(F)(F)F)[C@H]1c1ccc(CO)cc1`, the composite z-score is 0.6 in assay [1]; 0.054 in assay [2]; -0.0284 in assay [3]; -0.445 in [4]; -0.356 in assay [5]; 0.068 in assay [6]. The composite z-score in assay [7] was 1.16; in [9], 0.0584; in assay [10] it was -0.0726. Besides, the z-score in [8] was 0.421 (inactive).

Turning to `CC(C)C(=C=CC[C@@H](O)c1ccccc1OCCO)C[C@@H](O)COCc1ccccc1`, the composite z-score in [1] is -0.248; in [2], 0.399; in assay [3], -0.072; in [4] it was 0.729; in assay [5], 0.429; in assay [6] it was 1.13. The figures for the composite z-score in assay [7], in assay [9] and in assay [10] were 0.865, 0.592 and -0.199, respectively. For the same compound, in [8], the z-score is -3.84 (inactive).

As for `[N-]=[N+]=Nc1ccccc1[C@H]1OC(c2ccc(OCCCO)cc2)=N[C@@]1(CCS(=O)(=O)c1ccccc1)C(=O)N1CCCCC1`, the composite z-score was determined as 1.26 in [1]; 0.526 in [2]; 0.0056 in assay [3]; 0.699 in assay [4]; 1.43 in assay [5]; 1.46 in assay [6]. The values for the composite z-score in assay [7], in assay [9] and in assay [10] were 1.2, 1.24 and -0.201, respectively. Further, in assay [8], the z-score is 1.8 (inactive).

With `Cc1ccc(S[C@]2(C(=O)NCc3ccccc3)CC(=O)N(C(C)C)[C@@H]2c2ccc(CO)cc2I)cc1`, the composite z-score in assay [1] is 2; in assay [2] it was -0.464; in assay [3], -0.177; in assay [4], -0.392; in assay [5], -1.09; in assay [6], 1.05. Besides, the composite z-score is 0.399 in assay [7], 0.03 in [9] and 0.0623 in [10]. For the same compound, the z-score in [8] is -1.16 (inactive).

For the compound `Cc1ccc(S[C@]2(C(=O)NCCN3CCOCC3)CC(=O)N(Cc3ccccc3C(F)(F)F)[C@@H]2c2ccc(CO)cc2I)cc1`, the composite z-score in assay [1] is 0.273; in assay [2] it was -0.245; in [3], -0.0876; in [4], -0.36; in assay [5], -0.103; in assay [6], 2.09. Also, the figures for the composite z-score in assay [7], in assay [9] and in [10] were 1.23, -0.295 and -0.236, respectively. Further, the z-score in [8] is -0.883 (inactive).

Turning to `COC(=O)[C@@]1(Cc2ccc(OC)cc2)[C@H]2c3cc(C(=O)N(C)C)n(Cc4nc5ccccc5[nH]4)c3C[C@H]2CN1C(=O)c1ccccc1`, the composite z-score in assay [1] was 0.0732; in [2], -0.401; in assay [3], 0.212; in assay [4], 0.874; in assay [5], 1.76; in assay [6], 1.82. Also, the composite z-score was determined as 1.23 in assay [7], 1.09 in assay [9] and 0.147 in [10]. For the same compound, in [8], the z-score was -1.62 (inactive).

The values are drawn from PubChem BioAssay.
